# Laboratory results published in PubChem BioAssay.
# Activity calls are given as the source filed them. Unless noted, no rule for the calls is given here.
# Key:
# [1] = HepG2 liver cancer cell viability effects, profiling panel, resazurin fluorescence, 24 h, PK04 Diversity Set (AID 1172); conditions: higher = more signal
# [2] = basal S. cerevisiae growth modulation, no modifier, primary screen, OD600, strain BY4716, 24 h, basal condition (AID 1173); conditions: OD600, 24 h, higher = more signal, called active from +8 up or from −8 down
# [3] = MM1S myeloma cell viability, profiling panel, resazurin fluorescence, basal, 24 h, PK04 Diversity Set (AID 1174); conditions: higher = more signal, called active from +8 up or from −8 down;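 also: MM1S multiple myeloma cell line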
# [4] = molecular target: Dihydroorotate dehydrogenase (quinone), mitochondrial (Plasmodium falciparum (isolate 3D7)) (UniProt Q08210); experiment: PfDHODH enzyme inhibitors, primary screen, biochemical, C-terminal His tag, absorbance 600 nm (AID 1175); conditions: DCIP absorbance 600 nm, higher = more signal, called active from +8 up or from −8 down;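 also: recombinant parasite enzyme with a five histidine tag at its C terminus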
# [5] = P. aeruginosa biofilm formation inhibitors, primary screen, strain PAO1, LB-PBS medium, absorbance 600 nm (AID 1176); conditions: P. aeruginosa PAO1 growth/biofilm, A600, 12 h; higher = more signal
# [6] = S. cerevisiae RM11-1a growth modifiers, primary screen, strain RM11-1a, OD600, basal, 24 h (AID 1177); conditions: OD600, 24 h, higher = more signal, called active from +8 up or from −8 down;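 also: cultures grown under basal conditions with no added stressor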
# [7] = E. coli acrAB mutant growth effects, primary screen, E. coli filamentation inducers, strain DRC39, OD650, 24 h (AID 1178); conditions: higher = more signal, called active from +8 up or from −8 down;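 also: growth measured as culture turbidity by optical density at 650 nm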
# [8] = E. coli acrAB mutant growth effects, primary screen, E. coli filamentation inducers, strain DRC39, OD650, 48 h (AID 1179);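 also: screen aims at cell division blockers that make cells filament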; conditions: E. coli DRC39 delta-acrAB growth, higher = more signal, called active from +8 up or from −8 down
# [9] = RPMI8226 myeloma cell viability, profiling panel, resazurin fluorescence, basal, 24 h, PK04 Diversity Set (AID 1180); conditions: higher = more signal;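 also: RPMI8826 multiple myeloma cell line at 5000 cells per well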
# [10] = molecular target: E3 ubiquitin-protein ligase XIAP (Homo sapiens) (UniProt P98170); experiment: XIAP binders, primary screen, biophysical, small-molecule microarray, fluorescence 635 nm (AID 1181); conditions: small-molecule microarray binding, higher = more signal;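 also: score merges 667 nm emission and signal to noise over triplicate slides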
# [11] = test system: XIP peptide (Xip251-270) binding; experiment: small-molecule binders of XIP peptide, primary screen, biochemical, small-molecule microarray, fluorescence 635/667 nm, 0.1 µg/mL protein (AID 1182); conditions: fluorescent protein binding, 635 nm, higher = more signal, called active from +8 up or from −8 down
# XIP peptide (Xip251-270) = experiment: small-molecule binders of XIP peptide, primary screen, biochemical, small-molecule microarray, fluorescence 635/667 nm, 0.5 µg/mL protein (AID 1183); conditions: small-molecule microarray binding, fluorescence 635 nm; higher = more signal
# [12] = Plasmodium falciparum growth inhibition, primary screen, strain 3D7, DAPI fluorescence, 100 nL (AID 1184);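 also: parasites grown inside human red blood cells in medium with human serum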; conditions: P. falciparum 3D7 growth, 3 d, higher = more signal
# [13] = molecular target: Homeobox protein Hox-A13 (Mus musculus) (UniProt Q62424); experiment: inhibitors of HoxA13-DNA binding, primary screen, biochemical, fluorescence polarization, labeled oligonucleotide (AID 1185); conditions: 15 min, higher = more signal, called active from +8 up or from −8 down
# [14] = inhibitors of hydroxyurea-induced Chk1 phosphorylation, primary screen, imaging, HeLa, phospho-Chk1 antibody, percent positive cells (AID 1186); conditions: hydroxyurea-induced phospho-Chk1 immunofluorescence imaging, higher = more signal
# [15] = inhibitors of hydroxyurea-induced Chk1 phosphorylation, primary screen, imaging, HeLa, phospho-Chk1 nuclear intensity (AID 1187); conditions: hydroxyurea-induced phospho-Chk1 immunofluorescence imaging, higher = more signal
# Dihydroorotate dehydrogenase (quinone), mitochondrial (Plasmodium falciparum (isolate 3D7)), sequence (Q08210 whole entry, looked up): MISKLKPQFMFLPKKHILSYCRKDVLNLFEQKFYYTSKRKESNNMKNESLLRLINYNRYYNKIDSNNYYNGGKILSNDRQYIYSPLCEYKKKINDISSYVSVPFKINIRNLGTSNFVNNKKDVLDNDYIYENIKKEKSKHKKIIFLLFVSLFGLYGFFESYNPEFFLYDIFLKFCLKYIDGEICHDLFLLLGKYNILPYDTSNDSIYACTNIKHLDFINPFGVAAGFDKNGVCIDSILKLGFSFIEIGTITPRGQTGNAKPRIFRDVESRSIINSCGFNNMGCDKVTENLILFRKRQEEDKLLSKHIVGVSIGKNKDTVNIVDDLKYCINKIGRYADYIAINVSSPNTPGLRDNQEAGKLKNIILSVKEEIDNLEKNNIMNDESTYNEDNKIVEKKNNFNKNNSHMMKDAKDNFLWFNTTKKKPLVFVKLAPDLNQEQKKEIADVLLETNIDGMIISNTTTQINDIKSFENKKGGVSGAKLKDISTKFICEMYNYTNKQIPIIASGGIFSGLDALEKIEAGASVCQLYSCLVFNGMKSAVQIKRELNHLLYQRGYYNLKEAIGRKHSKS
# Homeobox protein Hox-A13 (Mus musculus), sequence (Q62424 whole entry, looked up): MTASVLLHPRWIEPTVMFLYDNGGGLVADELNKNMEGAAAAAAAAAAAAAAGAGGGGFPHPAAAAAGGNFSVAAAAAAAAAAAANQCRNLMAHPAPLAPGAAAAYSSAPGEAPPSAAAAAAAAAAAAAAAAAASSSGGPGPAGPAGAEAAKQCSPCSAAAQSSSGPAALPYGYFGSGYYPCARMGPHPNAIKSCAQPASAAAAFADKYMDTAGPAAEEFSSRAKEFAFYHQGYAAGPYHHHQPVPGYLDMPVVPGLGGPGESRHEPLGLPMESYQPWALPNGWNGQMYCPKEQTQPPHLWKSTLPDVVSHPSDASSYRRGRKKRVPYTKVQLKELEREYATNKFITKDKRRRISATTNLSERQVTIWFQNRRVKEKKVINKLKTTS
# E3 ubiquitin-protein ligase XIAP (Homo sapiens), sequence (P98170 whole entry, looked up): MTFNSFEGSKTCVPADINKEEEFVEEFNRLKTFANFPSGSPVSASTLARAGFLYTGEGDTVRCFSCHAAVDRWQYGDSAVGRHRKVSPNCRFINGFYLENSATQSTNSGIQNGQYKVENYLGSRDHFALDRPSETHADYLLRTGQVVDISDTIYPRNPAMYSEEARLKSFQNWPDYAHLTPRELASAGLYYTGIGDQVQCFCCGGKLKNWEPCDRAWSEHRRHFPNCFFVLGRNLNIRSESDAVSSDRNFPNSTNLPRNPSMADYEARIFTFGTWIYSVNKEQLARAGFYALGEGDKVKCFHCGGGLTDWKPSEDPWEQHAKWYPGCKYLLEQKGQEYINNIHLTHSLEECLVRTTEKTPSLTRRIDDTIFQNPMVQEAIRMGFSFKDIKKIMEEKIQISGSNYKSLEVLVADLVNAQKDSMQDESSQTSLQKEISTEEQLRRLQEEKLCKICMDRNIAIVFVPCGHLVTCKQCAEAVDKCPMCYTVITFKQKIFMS
Compound,z-score [1],z-score [2],z-score [3],composite z-score [4],z-score [5],z-score [6],z-score [7],z-score [8],z-score [9],composite z-score [10],composite z-score [11],composite z-score (XIP peptide (Xip251-270)),z-score [12],z-score [13],z-score [14],z-score [15]
CC(C)[Si](C#Cc1ccc(Oc2ccccc2)cc1)(O[Si](C#Cc1ccc(Oc2ccccc2)cc1)(C(C)C)C(C)C)C(C)C,0.0013,1.95 (inactive),0.698 (inactive),0.936 (inactive),-0.133 (inactive),1.88 (inactive),0.879 (inactive),0.3 (inactive),0.603,-0.0009,0.467 (inactive),-0.0968,-1.37,-2.37 (inactive),-1.01 (inactive),-0.556 (inactive)
C=CCNC(=O)[C@@H]1[C@H]2C(=O)O[C@H](c3ccccc3)[C@H](c3ccccc3)N2[C@H](c2ccccc2OCCO)[C@@]12C(=O)N(C(=O)OCCOC)c1ccccc12,-1.59,1.86 (inactive),-1.12 (inactive),0.693 (inactive),2.26 (inactive),3.27 (inactive),0.0191 (inactive),-0.476 (inactive),-1.65,-0.0559,3.44 (inactive),0.737,-1.16,-4.27 (inactive),0.115 (inactive),0.494 (inactive)
C=C[C@H](CO)NS(=O)(=O)c1ccc(Br)cc1,0.578,0.0356 (inactive),0.44 (inactive),-1.05 (inactive),-0.621 (inactive),0.34 (inactive),0.328 (inactive),0.276 (inactive),0.0112,-0.0559,-0.365 (inactive),0.242,0.843,0.205 (inactive),-0.462 (inactive),-0.458 (inactive)
CCC[C@@H]1C[C@@]1(CCC)[C@@H](NC(=O)c1ccccc1)c1cccc(Cl)c1,-0.141,1.74 (inactive),0.208 (inactive),0.249 (inactive),-0.195 (inactive),2.26 (inactive),-0.557 (inactive),-0.514 (inactive),1.09,-0.0326,0.11 (inactive),-0.211,-0.348,2.13 (inactive),-0.769 (inactive),-0.608 (inactive)
C=CCOC(=O)[C@H]1[C@@H]2C(=O)O[C@@H](c3ccccc3)[C@@H](c3ccccc3)N2[C@@H](c2ccc(OCCOC(=O)[C@H]3C[C@H]4C(=O)N[C@@H](CCCC[N+](C)(C)C)C(=O)N4[C@H]3c3ccc(O)cc3)cc2)[C@]12C(=O)Nc1ccc(I)cc12,-0.427,-0.154 (inactive),-0.13 (inactive),-0.24 (inactive),-0.379 (inactive),0.0102 (inactive),-0.873 (inactive),-0.473 (inactive),-0.078,2.28,1.7 (inactive),0.848,0.615,-2.52 (inactive),-0.324 (inactive),-0.62 (inactive)
[N-]=[N+]=NCc1ccccc1C[C@]1(C(=O)N2CCCCC2)N=C(c2ccc(OCCCO)cc2)O[C@H]1c1ccccc1N=[N+]=[N-],0.297,0.264 (inactive),-2.36 (inactive),0.168 (inactive),0.426 (inactive),0.875 (inactive),0.173 (inactive),-0.446 (inactive),-2.4,-0.332,0.113 (inactive),0.694,-1.95,0.766 (inactive),-0.273 (inactive),-0.448 (inactive)
[N-]=[N+]=Nc1ccccc1[C@H]1OC(c2ccc(OCCCO)cc2)=N[C@@]1(CCS(=O)(=O)c1ccccc1)C(N)=O,-0.183,-1.06 (inactive),0.952 (inactive),0.22 (inactive),0.897 (inactive),-0.167 (inactive),0.981 (inactive),-0.319 (inactive),0.187,0.291,1.21 (inactive),0.941,-1.42,-4.72 (inactive),-0.23 (inactive),0.052 (inactive)
COCCOC(=O)N1C(=O)[C@@]2(c3cc(C#Cc4ccc(OC)cc4)ccc31)[C@H](c1ccc(O)cc1)N1[C@H](c3ccccc3)[C@H](c3ccccc3)OC(=O)[C@H]1[C@@H]2C(=O)N1CCc2cc(OC)c(OC)cc2C1,0.28,-0.465 (inactive),-0.0918 (inactive),-0.463 (inactive),0.457 (inactive),-0.694 (inactive),-0.232 (inactive),-0.779 (inactive),0.572,-0.197,0.109 (inactive),0.629,-2.17,-1.71 (inactive),0.264 (inactive),0.948 (inactive)
COc1ccc(C#Cc2ccc3c(c2)[C@]2(C(=O)N3)[C@H](C(=O)Nc3nc4ccccc4s3)[C@H]3C(=O)O[C@H](c4ccccc4)[C@H](c4ccccc4)N3[C@@H]2c2ccc(O)cc2)cc1,1.2,0.0338 (inactive),0.283 (inactive),-2.08 (inactive),0.145 (inactive),1.15 (inactive),0.237 (inactive),-0.0528 (inactive),0.338,0.065,0.0642 (inactive),0.73,-0.435,-0.717 (inactive),-0.0599 (inactive),-0.17 (inactive)
COC(=O)C(CC#Cc1ccc2c(c1)[C@]1(C(=O)N2)[C@H](C(=O)Nc2nc3ccccc3s2)[C@H]2C(=O)O[C@H](c3ccccc3)[C@H](c3ccccc3)N2[C@@H]1c1ccccc1OCCO)C(=O)OC,0.522,0.839 (inactive),-0.334 (inactive),-4.92 (inactive),2.47 (inactive),2.1 (inactive),-0.0715 (inactive),0.037 (inactive),-1.1,0.472,1.5 (inactive),0.815,-2.02,2.38 (inactive),0.0018 (inactive),0.304 (inactive)
CC(C)CNC(=O)[C@@]1(Cc2ccccc2I)c2ccccc2C(=O)N(C2CCCCC2)[C@H]1c1ccc(CO)cc1,-0.462,0.408 (inactive),-0.424 (inactive),0.193 (inactive),0.348 (inactive),-0.199 (inactive),-0.113 (inactive),-0.0397 (inactive),-0.124,-0.0789,2.15 (inactive),0.696,-1.15,-3.77 (inactive),0.145 (inactive),-0.0021 (inactive)
COCCCNC(=O)[C@]1(CCC(=O)OC(C)(C)C)N=C(c2ccc(OCCCO)cc2)O[C@@H]1c1ccccc1CN=[N+]=[N-],0.49,-0.199 (inactive),-0.123 (inactive),0.249 (inactive),1.56 (inactive),-0.123 (inactive),0.323 (inactive),-0.187 (inactive),-0.0741,0.23,-0.0552 (inactive),0.848,-2.08,-6.66 (inactive),-0.113 (inactive),-0.534 (inactive)
COCCOC(=O)N1C(=O)[C@@]2(c3ccccc31)[C@H](c1ccc(O)cc1)N1[C@H](c3ccccc3)[C@H](c3ccccc3)OC(=O)[C@H]1[C@@H]2C(=O)Nc1nc2ccccc2s1,-0.175,0.183 (inactive),-1.1 (inactive),0.553 (inactive),0.995 (inactive),0.941 (inactive),0.411 (inactive),1.37 (inactive),-0.456,-0.02,0.343 (inactive),0.78,0.194,-0.526 (inactive),-0.0228 (inactive),0.221 (inactive)
COC(=O)[C@@]1(Cc2ccc(OC)cc2)[C@H]2c3cc(C(=O)N4CCCC4)n(Cc4ccc(O)c(OC)c4)c3C[C@H]2CN1C(=O)c1ccccc1,-1.76,1.19 (inactive),-0.431 (inactive),0.191 (inactive),0.591 (inactive),0.609 (inactive),-0.446 (inactive),-0.0429 (inactive),-2.77,0.227,1.29 (inactive),0.575,-1.65,-4.69 (inactive),0.449 (inactive),0.27 (inactive)
NCCCCCNC(=O)[C@@H]1C[C@@H]2C(=O)N[C@@H](Cc3ccccc3)C(=O)N2[C@@H]1c1ccc(O)cc1,-1.74,-0.576 (inactive),-0.0591 (inactive),-0.0741 (inactive),1.07 (inactive),-0.56 (inactive),-0.598 (inactive),-0.384 (inactive),0.15,0.013,0.632 (inactive),0.549,1.35,-1.87 (inactive),0.296 (inactive),0.204 (inactive)
COc1ccc([Si](C)(C)[C@@H]2[C@@H](CC(=O)N3CCC[C@H]3CO)O[C@]3(C(=O)N(c4ccccc4)c4ccccc43)[C@H]2C)cc1,0.733,-1.39 (inactive),0.315 (inactive),-1.27 (inactive),-0.106 (inactive),-1.2 (inactive),0.193 (inactive),0.258 (inactive),0.729,0.217,-0.152 (inactive),0.591,-0.831,-5.71 (inactive),-0.845 (inactive),-1.31 (inactive)
CN1C(=O)C2C=CC(C(O)C#Cc3ccccc3)N(N3CCCCC3)C2C1=O (stereo not drawn),-0.279,-0.375 (inactive),-0.347 (inactive),-1.07 (inactive),0.614 (inactive),-0.0362 (inactive),-0.276 (inactive),-0.884 (inactive),-0.0142,-0.0474,1.34 (inactive),0.84,-0.254,-4.72 (inactive),-0.699 (inactive),-0.674 (inactive)
O=C1C2C=CC(C(O)Cc3ccccc3)N(n3cnnc3)C2C(=O)N1Cc1ccccc1 (stereo not drawn),-0.957,0.341 (inactive),-1.04 (inactive),0.293 (inactive),-0.253 (inactive),0.656 (inactive),-1.08 (inactive),-1.13 (inactive),-1.05,0.0328,-0.139 (inactive),0.686,-1.29,-3.18 (inactive),-0.179 (inactive),-0.472 (inactive)
